Data taken from the supplement of paper PMC6555819.

Legend:
Assay in all cases: PBM binding z-score (relative to random genomic background probes); higher = stronger binding; sequences stand for … in GC…GCGATTGACAGCGTAGAATGAAGG
[1] = test system: PPARg:RXRa DBDmut IVT, anti-RXR (DBD mutation: RXRa K156A/R161A, NR concentration 270 nM, RXRa partner concentration 90 nM)
Method in brief: (§1)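 Custom Agilent 4×180K protein-binding microarrays carried double-stranded probes, each with a 34-nt variable region. These regions held direct-repeat seeds, single-nucleotide variants, half-site ablations and random human genomic background sequences. Ligand-free nuclear receptor dimers were incubated on the arrays for 1 h, antibodies against each partner (one per run) detected binding, and scanned fluorescence was regression-normalized. Binding z-scores take the random background probes as reference.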

[2] = test system: PPARg:RXRa IVT, anti-PPARg (NR concentration 270 nM, RXRa partner concentration 90 nM)
Method in brief: as §1

[3] = test system: PPARg DBDmut:RXRa IVT, anti-PPARg (DBD mutation: PPARg1 K132A/R137A, NR concentration 270 nM, RXRa partner concentration 90 nM)
Method in brief: as §1

[4] = test system: PPARg DBDmut IVT, anti-PPARg (DBD mutation: PPARg1 K132A/R137A, NR concentration 270 nM)
Method in brief: as §1

[5] = test system: PPARg homodimer (NR concentration 180 nM)
Method in brief: as §1

[6] = test system: PXR:RXRa (NR concentration 270 nM, RXRa partner concentration 90 nM)
Method in brief: as §1

[7] = test system: PXR homodimer (NR concentration 270 nM)
Method in brief: as §1

[8] = test system: RARa:RXR (NR concentration 270 nM, RXRa partner concentration 90 nM)
Method in brief: as §1

[9] = test system: RARa homodimer (NR concentration 270 nM)
Method in brief: as §1

[10] = test system: RARb:RXRa (NR concentration 270 nM, RXRa partner concentration 90 nM)
Method in brief: as §1

[11] = test system: RARb homodimer (NR concentration 270 nM)
Method in brief: as §1

[12] = test system: RARg:RXRa (NR concentration 270 nM, RXRa partner concentration 90 nM)
Method in brief: as §1

[13] = test system: RARg homodimer (NR concentration 270 nM)
Method in brief: as §1

[14] = test system: RXRa DBDmut IVT, anti-RXR (DBD mutation: RXRa K156A/R161A, NR concentration 90 nM)
Method in brief: as §1

[15] = test system: RXRa homodimer (NR concentration 180 nM)
Method in brief: as §1

[16] = test system: THRa:RXRa (NR concentration 90 nM, RXRa partner concentration 90 nM)
Method in brief: as §1

[17] = test system: THRa homodimer (NR concentration 90 nM)
Method in brief: as §1

[18] = test system: VDR homodimer (NR concentration 270 nM)
Method in brief: as §1

Row | Sequence | PBM binding z-score [1] | PBM binding z-score [2] | PBM binding z-score [3] | PBM binding z-score [4] | PBM binding z-score [5] | PBM binding z-score [6] | PBM binding z-score [7] | PBM binding z-score [8] | PBM binding z-score [9] | PBM binding z-score [10] | PBM binding z-score [11] | PBM binding z-score [12] | PBM binding z-score [13] | PBM binding z-score [14] | PBM binding z-score [15] | PBM binding z-score [16] | PBM binding z-score [17] | PBM binding z-score [18]
1 | AGAATGAGGTTACCAAAGATAAGGGAAACGCTTG | 3.63 | 3.34 | 0.848 | 0.91 | 1.01 | 0.851 | 0.109 | 1.68 | 0.445 | 1.73 | 0.456 | 1.85 | 1.54 | 1.02 | 2.18 | 2.55 | 0.618 | 0.393
2 | ATCGAGAGGTCGACGAGGTGAGTATACACCGTTT | 0.355 | 1.71 | -0.00601 | 0.563 | 0.663 | 2.43 | 0.615 | 2.84 | -0.215 | 2.8 | 1.94 | 3.1 | 2.85 | 1.07 | 3.46 | 3.58 | 0.777 | 1.52
3 | TCTTGTAGATCAACACGAGGTTAAGAAAGATCGA | 1.48 | 1.07 | 0.862 | 1 | 0.489 | 1.05 | 0.0696 | 1.27 | 0.374 | 0.536 | 0.596 | 0.823 | 0.361 | 0.555 | 1.07 | 1.57 | 0.0132 | 0.099
4 | CGTACTAGGTCATCCAGGACAGTGAATACATTGA | 7.23 | 7.74 | 1.93 | 1.33 | 2.23 | 1.87 | 0.94 | 2.45 | 0.55 | 3.8 | 3.35 | 3.73 | 4.47 | 2.15 | 2.67 | 3.76 | 2.4 | 1.81
5 | GGAACGAGGGAAAGTTGATAGCAGAGTTTGATGG | 0.0988 | -0.37 | -0.287 | -0.305 | 0.398 | -0.176 | 0.056 | -0.338 | -0.00431 | -0.247 | -0.315 | -0.266 | 0.0692 | 0.0118 | -0.106 | -0.351 | -0.268 | -0.209
6 | AGAATGAGGTTACCAAAGATCCGGGAAACGCTTG | 3.81 | 3.61 | 0.821 | 0.35 | 0.752 | 0.78 | -0.0527 | 1.76 | 0.0139 | 2.05 | 0.848 | 1.96 | 1.65 | 1.05 | 2.5 | 2.61 | 0.714 | 0.252
7 | CCAGACAGGGGAGAAGGTAACTCAGCCTCGATTA | 0.0282 | -0.359 | -0.398 | -1.2 | 0.413 | -0.427 | -0.0553 | -0.353 | 0.21 | -0.286 | -0.0846 | -0.296 | -0.226 | 0.218 | -0.357 | -0.218 | -0.17 | -0.316
8 | CCGACTGGGGCACGGTTACCATAACGCACAGCCA | 3.83 | 4.42 | -0.407 | -0.566 | 0.044 | -0.353 | -0.44 | -0.139 | -0.261 | 1.06 | 0.696 | 0.548 | 1.13 | -1.14 | 0.163 | -0.214 | -0.521 | -0.442
9 | CAAACTGGGTCACCGGAAGGTCAAAGTCCGCATG | 8.13 | 8.83 | 1.41 | 0.892 | 6.19 | 5.57 | 1.27 | 6.73 | 0.623 | 4.9 | 5.45 | 8.27 | 7.08 | 0.907 | 6.37 | 4.2 | 1.61 | 2.92
10 | TTCCCAAGGTGAGCTGAGGTCGTTGATCCAACTC | 0.471 | 1.12 | -1.17 | -1.13 | 0.0355 | 4.98 | 0.698 | 2 | -0.927 | 1.75 | 1.95 | 1.28 | 0.949 | 0.117 | 1.34 | 4.52 | 2.4 | 2.61
11 | CCTATTAGTTGACCATGAGGGCAACCGAAGCTCG | 0.64 | 0.77 | 0.542 | 0.384 | 1.98 | 1.48 | 1.48 | 1.37 | 1.39 | 1.52 | 2.22 | 1.32 | 1.16 | 0.831 | 0.812 | 2.11 | 1.79 | 1.43
12 | TGAATGAGGTTAAAGATCAGGGTACGTGGCGTCG | 2.05 | 3.93 | 1.21 | 0.291 | 1.09 | 2.14 | -0.073 | 3.31 | -0.532 | 2.21 | 1.27 | 2.36 | 1.42 | 1.41 | 3.5 | 2.78 | 0.878 | 1.25
13 | TCTAGTTGTTCAAAGGTCACACACTCGAAATGCG | 2.71 | 4.64 | 1.27 | 1.68 | 4.16 | 5.49 | 1.93 | 5.89 | 4.19 | 5 | 5.28 | 6.3 | 6.07 | 2.05 | 7.19 | 4.11 | 2.21 | 2.78
14 | GCTTGCAGGCCATTTGGGTCACTCAATGACGGGC | 3.07 | 3.01 | -0.212 | -0.514 | 0.237 | 0.662 | 0.0952 | 1.09 | -0.792 | 1.76 | 1.87 | 1.31 | 1.56 | 0.31 | 0.653 | 2.07 | 0.686 | 0.751
15 | TCTATTAGTTGAAGGGCAAGCGACGAGTCCGTTT | 2.2 | 0.635 | 0.42 | 0.671 | 0.728 | 0.841 | 0.859 | 0.478 | 0.687 | 1.53 | 1.28 | 0.558 | 0.708 | 1.59 | 0.725 | 0.196 | 0.0509 | 1.23
